Results filed as inconclusive are left out. Entries that show only a call come without a potency. Some compounds were tested as several samples or in several runs, with calls that do not always agree. Calls of active or inactive are those of the source. Unless noted, calls come from the whole dose curve; as a rule, active = well fitted curve in the direction sought with a large enough effect in the repeat runs; inconclusive = weak or mixed curves; inactive = no such curve, though single readings can be large; an effect the other way counts as inactive or inconclusive.

One assay is described as follows: qHTS assay to identify small molecule agonists of the sonic hedgehog signaling (Shh) pathway - cell viability counter screen (AID 1259366). Note: nearly all actives have a fitted effect of over 50% in size. Note: potency is the fitted concentration of half-maximal effect. The note with it: NIH/3T3 Gli1-Luc viability, CellTiter-Fluor, 24 h; series mostly up to 92.4 µM. An outline of the steps: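 Compounds in DMSO were pin-transferred onto 3T3 Gli1-Luc cells that had settled 4hr; plates then stood 24hr at 37C and 5% CO2. One hour before the end, CellTiter-Fluor was added and fluorescence recorded.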
For the compound `C1COCCN1`, the Potency entry was “inactive”.

Turning to `C=CCOC(=O)C(=C)C`, the Potency result was “inactive”.

For `C=C[C@H]1CN2CC[C@H]1C[C@H]2[C@H](O)c1ccnc2ccc(OC)cc12`, the Potency entry is “inactive”.

In the case of `C=C[C@H]1CN2CC[C@H]1C[C@@H]2[C@@H](O)c1ccnc2ccc(OC)cc12`, the Potency entry is “inactive”.

With `CCCCCCOCCOCCO`, the Potency entry is “inactive”.

As to `c1ccc2c(c1)ccc1cc3c(ccc4ccccc43)cc12`, the Potency entry is “inactive”.

In the case of `Cc1ccc2c(c1)C(=O)OC2=O`, the Potency result was “inactive”.

As for `C[C@]12CC[C@@H]3c4ccc(O)cc4CC[C@H]3[C@@H]1CC[C@H]2O`, the Potency result was “inactive”.

As to `CCCOCCO`, the Potency entry was “inactive”.

In the case of `O=S1(=O)CCCO1`, the Potency result is “inactive”.

Consider `O=C(CCCN1CCC(O)(c2ccc(Cl)cc2)CC1)c1ccc(F)cc1`, for which the Potency was 68.6 µM (active) and inactive.

As for `Clc1ccc(Sc2cc(Cl)c(Cl)cc2Cl)cc1`, the Potency entry was “inactive”.

A further assay in a line: qHTS assay to identify small molecule antagonists of the sonic hedgehog signaling (Shh) pathway - cell viability counter screen (AID 1259367). Note: nearly all actives have a fitted effect of over 55% in size. The note with it: NIH/3T3 Gli1-Luc viability, CellTiter-Fluor, 24 h; series mostly up to 92.4 µM. In outline: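 Seed 3T3 Gli1-Luc cells at 2,000 per well; incubate 4 hr; add compound in DMSO, then conditioned medium; incubate at 37C with 5% CO2; add CellTiter-Fluor after 23 hr; read fluorescence 1 hr later.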
In general terms: qHTS replaces the single test concentration by a dilution series.
Turning to `CC1(C)C(C=C(Cl)Cl)C1C(=O)OCc1cccc(Oc2ccccc2)c1` (stereo not given), the Potency result is “inactive”.

Turning to `CCCCCCCCCCC(CO)CCCCCCCC` (stereo not given), the Potency result is “inactive”.

As to `C=CCCCCCCCCCC`, the Potency entry is “inactive”.

Turning to `CCCCCCCCCCCCO`, the Potency result is “inactive”.

For `CCOC(=O)C(C)Oc1ccc(Oc2cnc3cc(Cl)ccc3n2)cc1` (stereo not given), the Potency result was “inactive”.

Consider `CCCN1C=CN(C)C1`, for which the Potency entry is “inactive”.

On to `CCCCCCCCCCCCCO`, for which the Potency result is “inactive”.

In the case of `CN(Cc1cnc2nc(N)nc(N)c2n1)c1ccc(C(=O)N[C@@H](CCC(=O)O)C(=O)O)cc1`, the Potency result was “inactive”.

Take `Cc1ccc(S(=O)(=O)NCl)cc1`: the Potency result was “inactive”.

In the case of `IC(I)I`, the Potency result was “inactive”.

Consider `CN(C)C`, for which the Potency result is “inactive”.

As to `CC/C(=C(/CC)c1ccc(O)cc1)c1ccc(O)cc1`, the Potency result is “inactive”.

`CN1CCOCC1`: the Potency result is “inactive”.

In the case of `C=CC(=O)OCCCC`, the Potency result is “inactive”.

Consider `C=CCOC(=O)C(=C)C`, for which the Potency result is “inactive”.

In the case of `C=C[C@H]1CN2CC[C@H]1C[C@@H]2[C@@H](O)c1ccnc2ccc(OC)cc12`, the Potency entry was “inactive”.

`CCCCCCOCCOCCO`: the Potency entry was “inactive”.

For `Cc1ccc2c(c1)C(=O)OC2=O`, the Potency entry was “inactive”.

As to `CCCOCCO`, the Potency entry is “inactive”.

In the case of `Clc1ccc(Sc2cc(Cl)c(Cl)cc2Cl)cc1`, the Potency result is “inactive”.

A further assay is described as follows: qHTS assay to identify small molecule agonists of the sonic hedgehog signaling (Shh) pathway (AID 1259368; calls by dose curve;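 note: NIH/3T3-derived 3T3Gli1-Luc cells carrying a stable Gli1-driven firefly luciferase reporter; nearly all actives have a fitted effect of over 15% in size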). The note with it: NIH/3T3 Gli1-Luc reporter, luciferase, 24 h; series mostly up to 92.4 µM. In outline:
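Steps: seed 3T3 Gli1-Luc cells, incubate 4 hr at 37 C, pin-transfer compounds in DMSO alongside a positive control, incubate 24 hr, add luciferase detection reagent, wait 30 min at room temperature, read luminescence.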
`CCCCCCCCCCC(CO)CCCCCCCC` (stereo not given): the Potency entry was “inactive”.

As to `C=CCCCCCCCCCC`, the Potency entry is “inactive”.

As to `C=CCNCC=C`, the Potency entry is “inactive”.

Take `Brc1nc2ccccc2s1`: the Potency result was “inactive”.

As to `CCCCCCCCCCCCO`, the Potency entry was “inactive”.

As to `Nc1ccc2c(O)cc(S(=O)(=O)O)cc2c1`, the Potency entry was “inactive”.

For the compound `NC[C@H](O)c1ccc(O)c(O)c1`, the Potency result was “inactive”.

Turning to `CCOC(=O)C(C)Oc1ccc(Oc2cnc3cc(Cl)ccc3n2)cc1` (stereo not given), the Potency entry is “inactive”.

On to `CCCN1C=CN(C)C1`, for which the Potency entry is “inactive”.

For `CCCCCCCCCCCCCO`, the Potency entry was “inactive”.

In the case of `c1ccc2c(c1)ccc1ncccc12`, the Potency entry is “inactive”.

Consider `CN(Cc1cnc2nc(N)nc(N)c2n1)c1ccc(C(=O)N[C@@H](CCC(=O)O)C(=O)O)cc1`, for which the Potency result is “inactive”.

As to `IC(I)I`, the Potency entry is “inactive”.

Regarding `CN(C)C`, the Potency entry is “inactive”.

For `COc1ccc(C(=O)c2ccccc2O)c(O)c1`, the Potency entry is “inactive”.

For `c1ccc2ncccc2c1`, the Potency result is “inactive”.

As to `CN1CCOCC1`, the Potency result was “inactive”.

With `Cc1cccc(Nc2ccccc2C(=O)O)c1C`, the Potency result was “inactive”.

In the case of `C=CC(=O)OCCCC`, the Potency result was “inactive”.

In the case of `C[C@]12CC[C@@H]3c4ccc(O)cc4CC[C@H]3[C@@H]1CC[C@@H]2O`, the Potency entry is “inactive”.

Consider `C1COCCN1`, for which the Potency entry was “inactive”.

Turning to `CCCCCCOCCOCCO`, the Potency result was “inactive”.

Turning to `c1ccc2c(c1)ccc1cc3c(ccc4ccccc43)cc12`, the Potency entry was “inactive”.

Turning to `Cc1ccc2c(c1)C(=O)OC2=O`, the Potency result is “inactive”.

As to `C[C@]12CC[C@@H]3c4ccc(O)cc4CC[C@H]3[C@@H]1CC[C@H]2O`, the Potency entry was “inactive”.

Regarding `CCCOCCO`, the Potency result is “inactive”.

Regarding `O=S1(=O)CCCO1`, the Potency entry is “inactive”.

Turning to `O=C(CCCN1CCC(O)(c2ccc(Cl)cc2)CC1)c1ccc(F)cc1`, the Potency result is “inactive”.

The values above are taken from PubChem BioAssay (Tox21).
